# Bioassay records (PubChem BioAssay)
# This is a sample that favours compounds with a hit; in the whole collection about 1% have one here.
# V-ATPase pH: regulators of yeast V-ATPase proton transport; S. cerevisiae, pHLuorin cytosolic pH fluorescence; response, % at 10 µM; 350,000 tested, 0.37% active; in the data active means response mostly above about 7.3%, no sharp cut-off; inactive means mostly below about 5.4%; further: actives read high
# CR mimetic SO: yeast age-related superoxide inhibition as caloric restriction mimetic | S. cerevisiae aged cells, superoxide DHE fluorescence; active compounds read low | superoxide response (% of plate mean), % at 10 µM | 330,000 tested, 0.18% active;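 active means superoxide response under a set limit, about three screen SD below normal, cut at about 65% in these data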;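 further: yeast aged for seven days with compound at 30 °C before DHE staining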
# hiPSC survival: increases survival of single human iPS cells. hiPSC single-cell survival, ATPlite luminescence; 100% = ROCK inhibitor wells, 0% = DMSO. survival enhancement, % at 20 µM. 360,000 tested, 0.044% active; in the data active means survival enhancement above about 18%;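 further: cells exposed to compounds for 16 hours before the ATP read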
# CTSL1 counter: counter-screen for PFM18AAP inhibitors: inhibitors of F. hepatica cathepsin L1; AID 1906; recombinant F. hepatica cathepsin L1, Z-Leu-Arg-MCA fluorescence; inhibition, % at 5.96 µM; 300,000 tested, 0.49% active;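 active means inhibition above the mean of all tested compounds plus 3 SD, set per screening campaign, cut at about 17% in these data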
# Numbers stand for hits; - = inactive; . = not tested or not shown.
SMILES,V-ATPase pH,CR mimetic SO,hiPSC survival,CTSL1 counter
Cc1cc(C)cc(OCC(=O)OCC(=O)NC2CCCCCC2)c1,17.4,-,-,.
CC(C)(C)C1CCC(C(=O)OCC(=O)Nc2ccc3[nH]c(=O)[nH]c3c2)CC1 (stereo not given),-,-,-,-
O=C(NCc1ccc2c(c1)OCO2)c1c(O)c2cccc3c2n(c1=O)CCC3,30,-,-,-
CC(=O)Nc1cccc(NC(=O)CSc2nc(=O)n(CCN3CCOCC3)c3c2CCC3)c1,-,-,-,-
COc1ccc(-c2cccc(-c3cc(=O)oc4cc(OC)cc(OC)c34)c2)cc1,-,-,-,.
O=C(NCCc1ccccc1)C1CCN(c2ncccn2)CC1,14.1,-,-,-
COc1cc(OC)cc(C(=O)NCc2cccnc2)c1,-,-,-,18.5
Cc1ccccc1N=C(c1ccccc1)C1C(=O)c2ccccc2C1=O,.,.,-,.
CC1CCN(C(=O)COC(=O)C23CC4CC(CC(O)(C4)C2)C3)CC1,-,-,-,.
Cc1ccc(S(=O)(=O)NC(CC(=O)OCc2ccccc2)C(=O)OCc2ccccc2)cc1 (stereo not given),-,.,-,.
O=C(c1cc2ccccc2o1)N1CCN(C/C=C/c2ccccc2)CC1,-,-,-,-
CCc1noc(C)c1C(=O)OCC(=O)c1ccc(NC(C)=O)cc1F,16.6,-,-,.
COC(=O)Cc1c(C)c2ccc(OC(=O)c3ccccc3)cc2oc1=O,20.2,-,-,-
Cc1ccc(-c2cc3c(nn2)-c2ccccc2C3=O)cc1,-,-,-,-
CC(OC(=O)CNC(=O)c1ccc(Cl)c(Cl)c1)C(=O)N1CCOCC1 (stereo not given),-,-,-,24.6
C[C@H](CO)N1C[C@H](C)[C@H](CN(C)S(=O)(=O)c2ccccc2F)OCc2cnnn2CCCC1=O,-,.,-,.
O=C1C(Cl)=C(NCCN2CCCCC2)C(=O)c2ccccc21,-,-,-,54
Cc1ccc2nc3c(cc(C(=O)NCc4ccco4)c(=N)n3Cc3ccco3)c(=O)n2c1,-,-,-,19
COc1ccc(/C=N/NC(=O)c2nn(-c3ccccc3)c(=O)c3c(N)scc23)cc1,-,-,-,31
O=S(=O)(c1ccccc1)N1CCN=C1SCc1ccc(Cl)c(Cl)c1,37,-,-,-
Cc1cccc(C)c1OCc1nnc(SCC(=O)NCc2ccccc2)o1,-,-,-,21
CC1(C(=O)Nc2ccc3c(c2)OCCO3)CCN1C(=O)Cc1ccc(-c2ccccc2)cc1 (stereo not given),.,.,-,.
Cc1ccn2cc(CCNS(=O)(=O)c3ccc4ccccc4c3)nc2c1,-,-,-,30.2
COC(=O)CCC(=O)Nc1ccc(S(=O)(=O)Nc2nc(C)cc(C)n2)cc1,-,-,-,-
CC(=O)Nc1ccc(NC(=O)N2CCCCC2)cc1,-,-,-,20.1
SMILES,V-ATPase pH,CR mimetic SO,hiPSC survival,CTSL1 counter
COc1cc(NC(=S)NC(=O)c2ccco2)ccc1NC(=O)C(C)C,-,-,-,-
CC1C/C(=N\NC(N)=S)c2cc(Cl)ccc2S1 (stereo not given),-,-,-,68
OC(CN1CCNCC1)Cn1c2ccccc2c2ccccc21 (stereo not given),-,-,-,-
O=C(CC[C@H]1O[C@@H](n2cnc3c(NC(=O)c4ccccc4)ncnc32)[C@H](O)[C@@H]1O)NCc1nc2ccccc2[nH]1,.,.,-,.
CSCCC(NS(=O)(=O)c1ccc2c(c1)oc(=O)n2C)C(=O)NC1CCN(Cc2ccccc2)CC1 (stereo not given),-,-,-,41
CCCc1cc(C(=O)Nc2ccc(C(C)=O)cc2)no1,-,-,-,17
Cc1ccccc1OCCCn1c(=O)sc2ccccc21,-,-,-,-
NC(=S)N/N=C/c1ccc(-c2ccc(Cl)c(Cl)c2)o1,-,-,-,22.9
Oc1ccc(N=Cc2ccc(O)c(O)c2)cc1,-,-,-,46
CC(C)=NOc1cc(NC(=O)CCl)cc([N+](=O)[O-])c1,-,-,-,78.9
COc1cc(/C=N/NC2=NS(=O)(=O)c3ccccc32)cc(OC)c1OC,-,-,-,-
CC(=O)Nc1ccc(S(=O)(=O)Nc2cc(-c3ccccc3)nn2C)cc1,-,-,-,-
Cc1ccc(Oc2coc3cc(O)ccc3c2=O)cc1,-,-,-,-
COC(=O)Cn1c(=O)cnc2ccccc21,-,-,-,-
CN(CC(=O)NCCc1ccccc1)S(=O)(=O)c1ccccc1,-,-,-,-
CC[N+](CC)(CC)CC(=O)Nc1c(C)cccc1C,-,-,-,21.2
CC(=O)N1c2ccccc2C(=O)C1N1CCCCC1 (stereo not given),-,-,-,20.9
Cn1c(CO)nc2c3ccccc3ccc21,-,-,-,-
Cc1cc(C)nc(/N=c2/ssnc2Cl)c1,-,-,-,22
Cc1cnc(C(=O)OCC(=O)Nc2ccccc2-c2ccccc2)cn1,-,-,-,.
O=C(O)c1ccccc1NS(=O)(=O)c1cccc(C(F)(F)F)c1,17.9,-,-,-
CC(NC(=O)/C(C#N)=C/c1ccc([N+](=O)[O-])o1)c1ccccc1 (stereo not given),93.7,-,-,-
O=C(N[C@@H](Cc1ccccc1)C(=O)CCl)OCc1ccccc1,-,-,-,69.2
Cc1c(Cc2ccccc2)c(=O)oc2cc(OC(=O)c3ccccc3)ccc12,-,-,-,-
CN(Cc1ccccc1)C(=O)c1cccc(NC(=O)Cc2ccc(NC(=O)C3CCN(C(=O)C4CCCCC4)CC3)cc2)c1,-,.,-,.
SMILES,V-ATPase pH,CR mimetic SO,hiPSC survival,CTSL1 counter
COc1ccc(N(CC(=O)NCCSCc2ccco2)S(=O)(=O)c2ccccc2)cc1Cl,-,-,-,-
CCC(C)[C@H](N)c1nnc(SCC(=O)Nc2ccc(C)cc2C)o1 (stereo not given in full),-,-,-,32
Cc1ccc(NC(=O)CSc2nnc(-c3ccco3)o2)c(C)c1,-,-,-,-
Cc1cc(NN)nc2ccc(Cl)cc12,-,-,-,-
Cc1nc2ccc(C(=O)Nc3ccccc3Cl)cc2s1,-,-,-,.
O=C(N/N=C/c1ccc(OCc2ccccc2)cc1)c1ccco1,-,-,-,22
Cc1cccc2sc(N(CCCN(C)C)C(=O)c3ccco3)nc12,-,-,-,-
CCC(CC)C(=O)Nc1cccc(C(=O)Nc2nnc(C)s2)c1,211.3,-,-,-
CCOC(=O)c1ccc(N=Cc2nc3ccccc3n2C)cc1,-,-,-,-
O=C(NC1CCCCC1)c1ccc2c(c1)S(=O)(=O)c1ccccc1C2=O,-,-,-,-
Cc1c(C(=O)NCc2ccccc2C(F)(F)F)sc(=O)n1Cc1ccc2ccccc2c1,.,.,20.5,.
C=CCS/C(N)=N\N=C\c1c(O)ccc2ccccc12,-,-,-,22
